Here are results for 40 compounds from PubChem BioAssay (NCATS).

Structures are written as SMILES. Results filed as inconclusive are left out. Where a call stands in place of a potency, no number is given. Activity calls are given as the source filed them. Calls follow the shape of the dose curve; as a rule, active = well fitted inhibition curve with a large enough effect; inconclusive = small, poorly fitted or top-dose-only effect; inactive = flat fitted curve, though single readings scatter.

The target of this test is Calcium and integrin-binding protein 1 (Homo sapiens) (UniProt Q99828). As to the kind of experiment: Primary qHTS for Identification of Calcium Integrin Binding Protein 1 (CIB1) Competitor (AID 1508620).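 Also: GST tagged CIB1 binding a fluorescein labelled alphaIIb integrin peptide tracer; top concentration of the series differs between compounds.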 Conditions: CIB1-GST / FITC-alphaIIb peptide fluorescence polarization; series mostly up to 114 µM. The essentials: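 CIB1-GST (1 uM final) and compound incubated 15 min at room temperature before adding FITC-alphaIIb peptide tracer (100 nM final). Competition for binding read by fluorescence polarization (ex 480, em 540) after another 15 min at room temperature.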
Calcium and integrin-binding protein 1 (Homo sapiens), sequence (Q99828 whole entry, looked up): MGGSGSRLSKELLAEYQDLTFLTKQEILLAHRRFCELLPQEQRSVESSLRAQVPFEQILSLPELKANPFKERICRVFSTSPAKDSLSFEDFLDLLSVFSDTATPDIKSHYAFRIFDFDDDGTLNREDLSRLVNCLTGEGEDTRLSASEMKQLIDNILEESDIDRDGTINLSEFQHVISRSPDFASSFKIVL
(Quantitative high-throughput screening tests each substance at several concentrations.)
Consider `Cc1ccnc(C(=S)N2CCN(c3cccc(C(F)(F)F)c3)CC2)c1`, for which the Potency entry is “inactive”.
Turning to `O=C1CCCC2=C1C(c1[nH]ncc1Cl)N=C(Nc1nc3c(Br)cccc3o1)N2` (stereo not given), the Potency result is “inactive”.
Turning to `O=C(Nc1ncc(Cc2ccc(C(F)(F)F)cc2)s1)c1cnc(-c2ccccc2)[nH]1`, the Potency result is “inactive”.
For `O=C1c2ccccc2C(=O)N1c1ncccc1O`, the Potency entry is “inactive”.
`O=C(/C=C/c1ccc(F)cc1)Nc1cccc([S+](=O)([O-])Nc2ccccc2F)c1`: the Potency entry is “inactive”.
Consider `Cc1nc(CNc2ncnc3ccc(-c4oc(-c5ccccc5)nc4C)cc23)cs1`, for which the Potency result is “inactive”.
With `C=CCNc1nnc(-c2cccc3ccccc23)o1` the entry was “inactive”; with `N#CN1CCC(N[S+](=O)([O-])c2cccc(F)c2)CC1`, “inactive”; with `COc1cccc(-c2csc(N3CCC(C(N)=O)CC3)n2)c1`, “inactive”.
As to `COc1ccc(OC2=NS(=O)(=O)c3ccccc32)cc1`, the Potency result is “inactive”.
As for `COc1ccc(NCc2ccc(O)c3ncccc23)nc1`, the Potency entry is “inactive”.
With `O=C(O)c1ccc2c(c1)C(=O)N([C@H](Cc1ccccc1)C(=O)O)C2=O`, the Potency result was “inactive”.
With `Cc1cc(C)nc(NC(=S)N2CCN(c3cnc4nccn4c3)CC2)c1`, the Potency result was “inactive”.
For the compound `CC(C)c1ccccc1-c1nc2c(c(NCc3ccc(-c4cccnc4)cc3)n1)CNC2`, the Potency entry was “inactive”.
`Nc1ccccc1OC1=NS(=O)(=O)c2ccccc21`: the Potency result was “inactive”.
With `O=S(=O)(NCCNc1nc(-c2ccco2)nc2ccccc12)c1ccccc1` the entry was “inactive”; with `NC(=O)C1CCN(c2nc(-c3cccc(Cl)c3)cs2)CC1`, “inactive”; with `CC(=O)Nc1sc2c(c1-c1ccc3c(c1)CCO3)CCNC2`, “inactive”.
With `Cc1ccc(OCCn2c(CCNC(=O)NC3CCCCC3)nc3ccccc32)cc1` the entry was “inactive”; with `O=C1Nc2ccccc2/C1=C\c1ccc(C(=O)O)cc1`, “inactive”.
Turning to `N#Cc1nc(NCCO)nc(Nc2ccccc2)n1`, the Potency entry was “inactive”.
With `COc1ccc(C2=Nn3c(nnc3-c3ccccc3O)SC2)c(OC)c1` the entry was “inactive”; with `c1csc(CNc2ccc(N3CCOCC3)cc2)c1`, “inactive”.
Take `Cc1ccc(OCCn2c(CCNC(=O)Cc3ccccc3)nc3ccccc32)cc1`: the Potency result was “inactive”.
With `Nc1ncc(S(=O)(=O)N2CCOCC2)s1`, the Potency entry is “inactive”.
As for `COc1ccc(C2NC(=O)c3ccccc3N2)cc1COc1c(C)cc(NC(C)=O)cc1C` (stereo not given), the entry is “inactive”; as for `CCOC(=O)CCCC(=O)Nc1ncnc2c1C(c1ccccc1)c1c(ccc3ccccc13)O2` (stereo not given), “inactive”; as for `CCOC(=O)c1cccc(-n2cnc(/C=C3\NC(=O)N(CC(=O)OC(C)(C)C)C3=O)c2)c1`, “inactive”.
With `Cc1ccccc1Nc1nc(C#N)nc(NC2CCCC2)n1` the entry was “inactive”; with `O=C1c2ccccc2C(=O)N1c1nccs1`, “inactive”; with `Cn1c2cc(B(O)O)sc2c2cnn(Cc3ccccc3F)c(=O)c21`, “inactive”.
`Cn1nnnc1Sc1ncnc2scc(-c3cccc(Cl)c3)c12`: the Potency entry was “inactive”.
On to `Cc1cc(NC(=O)Nc2nnc(-c3cccnc3)s2)ccc1F`, for which the Potency entry is “inactive”.
On to `Cn1c2ccsc2c2ncn(Cc3ccccc3F)c(=O)c21`, for which the Potency entry was “inactive”.
Take `O=C1NS(=O)(=O)c2cc3c(cc21)C(=O)NS3(=O)=O`: the Potency result is “inactive”.
As to `Cc1cccc(C)c1-n1c(SCC(=O)NCCCCCC(=O)O)nnc1-c1cccc([S+](=O)([O-])N2CCCC2)c1`, the Potency result was “inactive”.
In the case of `N#Cc1nc(NCC(F)F)c2ncn(-c3cccc(Cl)c3)c2n1`, the Potency entry is “inactive”.
As for `C=CCNc1oc(-c2cccc(Cl)c2)nc1C#N`, the entry is “inactive”; as for `O=C(CNC(=O)c1ccccc1)OC(CCc1ccccc1)C(=O)Nc1cc(C(F)(F)F)ccc1Cl` (stereo not given), “inactive”.
`NC(=O)C1CCN(c2nc(-c3ccccc3)cs2)CC1`: the Potency entry was “inactive”.
